# HT1080-NT tox = kills 2HG-producing HT-1080-NT fibrosarcoma cells; AID 686970; 360,000 tested, 1.6% active; Potency, µM (top dose mostly 46.1 µM), for the others: at the highest dose activity, negative = less viability, actives largely listed as cytotoxic; HT-1080-NT fibrosarcoma viability, CellTiter-Glo ATP luminescence, 48 h;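 further: NT is the 2HG producing partner of a matched IDH1 knockdown line; potency means the concentration at half of the fitted maximal effect; 0% = DMSO-treated cells and -100% = media-only wells without cells; nearly all actives have a fitted effect of over 55% in size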
#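 Luminescent CellTiter-Glo readout after 48 hours of compound exposure at 37 degrees C defined viability of HT-1080-NT cells. Activity was normalized to DMSO wells and cell-free media wells; concentration-response curves were fitted and assigned curve classes.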
# TDP1 cell CPT = growth inhibition of DT40 Tdp1-/-;hTDP1 cells with camptothecin (screen for TDP1 inhibitors); AID 686979; Potency, µM (series often up to 46.2 µM), inactives show top-dose activity change, negative = growth inhibition, most hits filed as inhibitors; 420,000 tested, 12% active; chicken DT40 Tdp1-/-;hTDP1 cells + 20 nM CPT, ATP luminescence, 48 h; further: potency means the concentration at half of the fitted maximal effect; nearly all actives have a fitted effect of over 55% in size
#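 Chicken DT40 Tdp1-/- cells complemented with human TDP1, 400 cells/well, exposed to compounds plus 20 nM camptothecin for at least 48 h at 37 C; viability read as ATP content by CellTiter-Glo luminescence.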
# 12-LOX inh = blocks human arachidonate 12S-lipoxygenase; Potency, µM (top dose mostly 108 µM), for inactives: at the highest dose activity change, negative = inhibition, hits mostly inhibitors; 580,000 tested, 1.1% active; purified 12hLO, xylenol orange hydroperoxide absorbance; P18054; further: potency means the concentration at half of the fitted maximal effect
# Target sequence (P18054 whole entry, looked up): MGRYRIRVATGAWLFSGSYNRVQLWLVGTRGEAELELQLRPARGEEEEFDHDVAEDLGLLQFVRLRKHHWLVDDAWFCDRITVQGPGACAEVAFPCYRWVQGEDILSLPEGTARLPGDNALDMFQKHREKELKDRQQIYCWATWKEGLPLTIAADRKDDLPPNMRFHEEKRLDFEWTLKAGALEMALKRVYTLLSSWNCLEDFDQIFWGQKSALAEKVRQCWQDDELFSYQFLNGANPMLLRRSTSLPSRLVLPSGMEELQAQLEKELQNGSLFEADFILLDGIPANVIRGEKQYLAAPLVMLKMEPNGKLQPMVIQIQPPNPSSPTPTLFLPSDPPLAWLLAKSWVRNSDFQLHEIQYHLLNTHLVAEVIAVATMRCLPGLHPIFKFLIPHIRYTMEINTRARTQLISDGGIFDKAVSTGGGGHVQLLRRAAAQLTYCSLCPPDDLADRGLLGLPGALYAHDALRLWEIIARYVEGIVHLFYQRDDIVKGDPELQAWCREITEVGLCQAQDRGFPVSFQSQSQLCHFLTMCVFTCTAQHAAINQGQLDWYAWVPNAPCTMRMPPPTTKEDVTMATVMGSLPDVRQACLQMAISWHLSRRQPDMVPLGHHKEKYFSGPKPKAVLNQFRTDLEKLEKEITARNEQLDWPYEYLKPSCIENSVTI
#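 Purified human 12hLO at 150 nM in 25 mM Hepes, 0.01% Triton X-100, pH 7.0, preincubated 15 min at room temperature with compound. Reaction started with 40 uM arachidonic acid, 30 min at room temperature. Hydroperoxide measured by Fe-xylenol orange, 573/405 nm absorbance ratio.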
# IL1B secr inh = blocks inflammasome-driven IL-1 beta release | activity change, % at 57.5 µM | 360,000 tested, 4.7% active | AID 743279 | THP-1 LPS/ATP IL-1B secretion, AlphaLISA, 16 h; stronger effect = lower value; in the data active means activity change below about -50%; inconclusive means mostly about -30% to -49%
#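 Secreted IL-1B measured by AlphaLISA bead assay after 16 h compound exposure of THP-1 cells; compounds (final up to 57.5 uM) added 1 h before LPS (250 ng/mL) and ATP (1.25 mM) stimulation; lower signal means less secretion.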
# HT1080 IDH1KD tx = kills HT-1080 cells with IDH1 knockdown; HT-1080 IDH1 knockdown viability, ATP luminescence, 48 h; Potency, µM (series often up to 46.1 µM), inactives show at the highest dose activity, negative = toxicity, hits mostly cytotoxic; 360,000 tested, 2% active; AID 686971;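 further: potency means the concentration at half of the fitted maximal effect; 0% = DMSO wells and -100% = cell-free medium wells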
#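 Using the IDH1-knockdown HT-1080 line run in the same batch and compound series as the NT line, viability after 48 h at 37 °C was determined by CellTiter-Glo luminescence and expressed as % activity.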
# DT40 TDP1 no CPT = qHTS for Inhibitors of human tyrosyl-DNA phosphodiesterase 1 (TDP1): qHTS in cells in absence of CPT; Potency, µM (titrated, usually from 46.2 µM), for the others: at the top dose activity change, negative = growth inhibition, hits mostly inhibitors; 420,000 tested, 15% active; AID 686978, 2013; DT40 Tdp1-/- hTDP1 cells, no CPT, ATP luminescence, 48 h; further: potency means the concentration at half of the fitted maximal effect; nearly all actives have a fitted effect of over 55% in size
#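 Growth of hTDP1-complemented DT40 Tdp1-knockout cells is measured by ATP luminescence after at least 48 hr compound exposure at 37 °C, with DMSO substituting for the 20 nM CPT used in the parallel screen.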
# Numbers without * were called inactive; ? = inconclusive; . = no result shown; [ ] = another dose, or the depositor's remark. This excerpt belongs to a sample that is enriched for hits. Unless noted, the call rests on the fitted dose curve; in most records, active means well fitted curve in the direction sought with a large enough effect; inconclusive means small, poorly fitted or top-dose-only effect, or another doubt; inactive means no such curve, though single readings can be large; an effect the other way counts as inactive or inconclusive. Unless noted, on the % scale 0 is the no-effect control and ±100 the full control effect.
SMILES,HT1080-NT tox,TDP1 cell CPT,12-LOX inh,IL1B secr inh,HT1080 IDH1KD tx,DT40 TDP1 no CPT
Cc1ccc(C(=O)CSc2nnc(-c3ccco3)n2C)cc1,3.5%,?,-15.8%,-14.4,-1.1%,16.4µM*
CCN(CC)C(=O)C1CCCN(c2ncnc3c2cnn3-c2cccc(C)c2)C1 (stereo not drawn),-26.2%,?,-25.3%,-56.2*,-13.4%,16.4µM*
CCc1ccc2[nH]c(=O)c(CN(Cc3ccccc3OC)Cc3nnnn3Cc3ccco3)cc2c1,?,?,0.4%,-81.8*,?,?
CC1=C(C(=O)N2CCOCC2)CC(CC(=O)NC(c2ccccc2)c2ccccc2)C(=O)N1Cc1ccc(C(C)(C)C)cc1 (stereo not drawn),-25.2%,?,?,-19.4,-26.2%,16.4µM*
c1cncc(-c2nc3ccccn3c2Nc2ccc3c(c2)OCCO3)c1,2.7%,?,4.5%,-23.9,-5.1%,11.6µM*
Cc1cc(C(=O)N2CCC(c3nc(-c4ccccc4)no3)C2)n[nH]1 (stereo not drawn),.,.,48.3%,.,.,.
Cc1ccc(Cc2c(C(C)(C)C)nc3cc(C)c(Br)c(C)n23)cc1,-1.5%,?,?,76.8,-5.8%,?
CCOc1cc(/C=C/c2nc3ccccc3c(=O)[nH]2)ccc1O,-0.5%,?,-22.5%,-3.3,-8.6%,?
N#CC1=C(N)Oc2c(ccc3cccnc23)C1c1cccnc1 (stereo not drawn),7.31µM*,5.8µM*,?,61.6,8.2µM*,5.17µM*
Cc1ccc(C(=O)Nc2ccccc2N2CCN(C(=O)C(C)C)CC2)cc1C,-22.0%,?,-34.3%,-22.3,-23.4%,13µM*
CCOc1cccc(C2c3c(oc4ccc(F)cc4c3=O)C(=O)N2CCc2ccc(OC)cc2)c1 (stereo not drawn),.,5.17µM*,2.8%,.,.,?
O=C(CCN1C(=O)/C(=C\c2ccccc2)SC1=S)NNC(=O)c1ccccc1O,?,20.6µM*,-0.7%,38.1,?,25.9µM*
Cc1nc(CN(C)C(=O)c2cc(Cn3c(C)nc4ccccc43)on2)cs1,.,.,20.3%,.,.,.
CNc1c(NC(=O)NCCCOC)c(=O)oc2ccccc12,.,.,-42.2%,.,.,.
CO/N=C/c1ccc(Oc2ccc([N+](=O)[O-])cc2[N+](=O)[O-])c(OC)c1,?,?,-15.8%,-14.7,?,16.4µM*
C=CC(=O)Nc1cccc(CN2C(=O)N(c3cc(OC)cc(OC)c3)Cc3cnc(NCCCCN(CC)CC)nc32)c1,-13.8%,-11.9%,.,-60.3*,0.9%,?
CC(C)CC1Nc2ncnc(N3CCN(c4ccccn4)CC3)c2N(Cc2ccc(Br)cc2)C1=O (stereo not drawn),0.8%,?,-8.9%,?,?,?
COc1ccc(NC(=O)COc2nc(CC(C)C)c3c(c2C#N)CCC3)c(OC)c1,.,.,18.6%,.,.,.
Cc1cccc(CN2CCN(Cn3nc(C)c4ccccc4c3=O)CC2)c1,.,.,-0.2%,.,.,.
COc1ccc(C(=O)C2CCCN(C(=O)Cc3c(C)noc3C)C2)cc1OC (stereo not drawn),-3.9%,5.4%,?,18.8,-11.8%,9.6%
O=C(CSc1ccc(Cl)cc1)Nc1ccc(N2CCN(C(=O)c3ccco3)CC2)cc1,?,?,0.7%,-67.9*,?,23.1µM*
CC(C)C1=NN(C(=O)c2cccnc2)C(O)(C(F)(F)F)C1 (stereo not drawn),5.5%,?,1.8%,23.1,-1.7%,?
Cc1cc(-c2nc(CC(C)C)nn2-c2ccccn2)cc(S(N)(=O)=O)c1C,.,.,-29.5%,.,.,.
Cc1cc(N2CCN(Cc3ccccc3)CC2)n2nc(C)c(-c3ccccc3)c2n1,18.6%,14.6µM*,0.0%,1.7,12.6%,18.4µM*
COC1=NS(=O)(=O)c2ccccc21,24.6%,3.4%,-18.6%,14.9,17.5%,-2.7%
SMILES,HT1080-NT tox,TDP1 cell CPT,12-LOX inh,IL1B secr inh,HT1080 IDH1KD tx,DT40 TDP1 no CPT
Nc1ncc(S(=O)(=O)NCc2ccccc2)cn1,.,-6.2%,-12.0%,.,.,-2.6%
COc1ccc(Cl)cc1NC(=O)CN1CCC(NC(=O)C2CC2)CC1,-2.6%,23.1µM*,0.4%,20.4,-13.3%,?
CS(=O)(=O)c1cccc(OCCOc2ccc(F)cc2)c1,.,.,64.6%,.,.,.
COc1ccc(NC(=O)C2Cc3c(-c4ccc(NC(C)=O)cc4)ccnc3O2)cc1OC (stereo not drawn),-20.9%,?,?,-29.8,-25.0%,?
Cn1c(=O)c2c(ncn2CCC(=O)Nc2ccc(Br)cc2F)n(C)c1=O,.,.,6.9%,.,.,.
Cc1cc(Nc2ccccc2)nc(N2CCOCC2)n1,1.2%,-18.7%,2.3%,-9.6,8.8%,-11.4%
O=C(Nc1cccc(-n2cccn2)c1)C1CCCN(Cc2cc3ccccc3[nH]2)C1 (stereo not drawn),?,16.4µM*,-18.3%,-59.7*,?,?
COc1ccc(CN(C)CC(O)COC(c2ccc(OC)cc2)c2ccc(OC)cc2)cc1 (stereo not drawn),20.6µM*,?,?,?,?,23.1µM*
COc1cc(Cl)cc(/C=N\NC(=O)c2ccc3c(c2)OCO3)c1O,9.2µM*,?,?,104.2,9.2µM*,-96.7%
O=C(NCc1ccccc1)C1CCC(=O)N1C1CCN(C(=O)c2ccc3c(c2)OCO3)CC1 (stereo not drawn),.,.,28.8%,.,.,.
COc1ccc(N(CC(=O)NCCSCc2ccco2)S(=O)(=O)c2ccccc2)cc1OC,-1.4%,?,0.7%,-14.1,-8.7%,?
CCn1c(SCC(=O)c2[nH]c(C)c(C(C)=O)c2C)nnc1-c1cccs1,-1.6%,?,-2.1%,0.0,-9.7%,18.4µM*
COc1ccc(S(=O)(=O)NCCc2csc(-c3ccc(F)cc3)n2)cc1F,.,23.1µM*,-25.6%,.,.,25.9µM*
COc1ccc(-n2nnc3c(SCC(=O)NCc4ccco4)ncnc32)cc1,-26.8%,?,13.9%,-16.2,?,2.91µM*
CC1(C)[C@H](Cc2cc(COC(=O)c3cccs3)on2)C[C@@H]1NC(=O)c1cccs1,.,.,-44.7%[176 µM],.,.,.
COc1ccc(-c2nsc3c2NC(=O)CC3c2ccc(OC)cc2)cc1 (stereo not drawn),.,.,0.2%,.,.,.

# Bioassay records: PubChem, National Center for Advancing Translational Sciences (NCATS)
